Results: PubChem BioAssay (NCATS)
Records with an inconclusive call do not appear. Where a call stands in place of a potency, no number is given. Activity calls are given as the source filed them. Unless noted, calls follow the shape of the full dose curve.

How the values were obtained:
[1] = Cytotoxicity counterscreen for inhibitors of SARS-CoV-2 cell entry (AID 1645845); also: nearly all actives have a fitted effect of over 50% in size
How it was run: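 48 h compound treatment (after 1 h preincubation), HEK293-ACE2 cells, 37 C/5% CO2; ATP luminescence endpoint; normalized to cell wells and media blanks.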

[2] = Confirmatory qHTS to identify inhibitors of SARS-CoV-2 cell entry (AID 1645844); also: nearly all actives have a fitted effect of over 45% in size; also: potency is read from the fitted curve at half-maximal effect
How it was run: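 Luminescence from a luciferase reporter, read 48 hr after pseudotyped-particle addition, gives entry signal, normalised to spike-bearing PP wells and bald PP lacking fusion protein wells. Cells are Expi293F stably expressing human ACE2, compound-pretreated 1 hr.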

[3] = Primary qHTS to identify inhibitors of SARS-CoV-2 cell entry (AID 1645846); details: activity change, negative = inhibition: at 57.1 µM (top of the series) unless noted; also: nearly all actives have a fitted effect of over 45% in size; also: potency is read from the fitted curve at half-maximal effect
How it was run: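 Inhibition of spike-mediated entry was scored in human ACE2-transfected Expi293F cells. Particles were MLV-pseudotyped with Wuhan-Hu-1 S carrying a 19-aa C-terminal deletion; signal was luciferase after two days, scaled between spike PP and fusion-protein-free PP.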

[4] = VSVG counterscreen qHTS to identify inhibitors of SARS-CoV-2 cell entry (AID 1645847); also: nearly all actives have a fitted effect of over 65% in size; also: potency is read from the fitted curve at half-maximal effect
How it was run: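 Luminescence from a luciferase reporter, normalised to bald particle and VSV-G pseudotyped particle wells, is the read-out. Cells are HEK293 expressing human ACE2, exposed to compound 1 h before a 48 h particle infection at 37 °C.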

[5] = biological target: Cytochrome P450 2D6 (Homo sapiens) (UniProt P10635); experiment: Cytochrome P450 family 2 subfamily D member 6 (CYP2D6) small molecule antagonists: luciferase biochemical (cell-free) qHTS assay (AID 1645840; active = well fitted curve in the direction sought with a large enough effect in the repeat runs; an effect the other way counts as inactive or inconclusive; also: nearly all actives have a fitted effect of over 55% in size)
How it was run: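 P450-Glo luminescent screen: recombinant CYP2D6 enzyme–proluciferin substrate mix preincubated with compound 10 min at room temperature, then NADPH regeneration added for 1 h at room temperature. Detection reagent added for 20 min; luciferin light read as relative luminescence units.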

[6] = biological target: Cytochrome P450 2C9 (Homo sapiens) (UniProt P11712); experiment: Cytochrome P450 family 2 subfamily C member 9 (CYP2C9) small molecule antagonists: luciferase biochemical (cell-free) qHTS assay (AID 1645842; active = well fitted curve in the direction sought with a large enough effect in the repeat runs; an effect the other way counts as inactive or inconclusive; also: potency is read from the fitted curve at half-maximal effect; nearly all actives have a fitted effect of over 55% in size)
How it was run: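 Luminescence, after 20 min with luciferin detection reagent, reflected CYP2C9 turnover during a 1 h NADPH-driven reaction at 37C. Enzyme-substrate mix contained 0.4% bovine serum albumin and was preincubated with compound 10 min at room temperature.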

[7] = A High-Content qHTS Against Drug Library for the Identification of Small Molecules that Inhibit DYT1 Early Onset Primary Dystonia-Associated Cell Pathology (AID 1645839)
How it was run: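 In this high-content image screen, delE TorsinA mislocalization in inducible Flp-In 293 cells is scored as %pathology, with cell count serving as the counterscreen. Compound exposure lasts 48 h under tetracycline induction in reduced-serum medium.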

Cytochrome P450 2C9 (Homo sapiens), sequence (P11712 whole entry, looked up): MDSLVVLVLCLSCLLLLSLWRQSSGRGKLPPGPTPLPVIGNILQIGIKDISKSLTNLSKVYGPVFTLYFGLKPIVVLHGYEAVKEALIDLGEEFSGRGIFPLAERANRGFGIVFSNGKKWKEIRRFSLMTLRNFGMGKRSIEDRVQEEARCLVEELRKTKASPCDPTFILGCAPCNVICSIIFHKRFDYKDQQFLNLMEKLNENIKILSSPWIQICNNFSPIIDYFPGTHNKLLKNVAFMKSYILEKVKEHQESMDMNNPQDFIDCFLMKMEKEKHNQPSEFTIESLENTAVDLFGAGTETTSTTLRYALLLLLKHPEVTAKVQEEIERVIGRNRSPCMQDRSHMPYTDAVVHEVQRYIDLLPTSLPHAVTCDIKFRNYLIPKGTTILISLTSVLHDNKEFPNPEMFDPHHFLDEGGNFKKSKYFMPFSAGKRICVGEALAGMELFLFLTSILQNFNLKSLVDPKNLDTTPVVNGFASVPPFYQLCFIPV
Cytochrome P450 2D6 (Homo sapiens), sequence (P10635 whole entry, looked up): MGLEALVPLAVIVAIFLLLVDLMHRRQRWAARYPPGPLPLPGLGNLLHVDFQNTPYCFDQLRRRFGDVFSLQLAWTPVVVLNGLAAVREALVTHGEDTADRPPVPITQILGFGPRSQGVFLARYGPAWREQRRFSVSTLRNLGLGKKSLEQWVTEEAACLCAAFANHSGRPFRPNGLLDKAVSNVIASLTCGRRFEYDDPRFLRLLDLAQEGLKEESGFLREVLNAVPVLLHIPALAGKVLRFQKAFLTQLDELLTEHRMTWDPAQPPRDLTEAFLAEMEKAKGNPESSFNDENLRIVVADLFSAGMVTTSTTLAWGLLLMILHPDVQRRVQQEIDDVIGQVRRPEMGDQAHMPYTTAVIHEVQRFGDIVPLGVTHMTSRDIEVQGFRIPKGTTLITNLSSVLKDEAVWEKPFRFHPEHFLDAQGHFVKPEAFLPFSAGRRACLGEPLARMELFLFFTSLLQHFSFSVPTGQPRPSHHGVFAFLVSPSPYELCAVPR

## CCOc1cc(OCC)c(C(=O)CCC(=O)O)cc1OCC
[1]
  Potency: inactive

## Cc1cc2c(cc1CC(=O)c1sccc1S(=O)(=O)Nc1onc(C)c1Cl)OCO2
[2]
  Potency: inactive
[1]
  Potency: inactive
[3]
  Potency: inactive
  activity change, negative = inhibition: -56.4%
[4]
  Potency: inactive

## CO[C@H]1C[C@@H]2CC[C@@H](C)[C@@](O)(O2)C(=O)C(=O)N2CCCC[C@@H]2C(=O)O[C@H]([C@@H](C)C[C@@H]2CC[C@H](O)[C@H](OC)C2)CC(=O)[C@H](C)C=C(C)[C@@H](O)[C@@H](OC)C(=O)[C@H](C)C[C@H](C)C=CC=CC=C1C
[1]
  Potency: inactive

## CCCCCCNC(=O)n1cc(F)c(=O)[nH]c1=O
[2]
  Potency: 8.57 µM (active)
[1]
  Potency: inactive
[4]
  Potency: 5.41 µM (active)

## Clc1ccc(C(c2ccc(Cl)cc2)C(Cl)(Cl)Cl)cc1
[5]
  Potency: inactive
[6]
  Potency: 2.19 µM (active)
[3]
  activity change, negative = inhibition: 2.18%

## C[n+]1c2cc(N)ccc2cc2ccc(N)cc21 (tested in a mixture with another compound)
[2]
  Potency: 6.07 µM (active)
[3]
  Potency: 7.94 µM (active)
[4]
  Potency: 4.29 µM (active)

## Cc1c(C)c2c(c(C)c1O)CCC(C)(COc1ccc(CC3SC(=O)NC3=O)cc1)O2 (stereo unspecified)
[2]
  Potency: 34.1 µM (active)
[1]
  Potency: inactive
[4]
  Potency: 24.1 µM (active)

## COc1ccc(C(=O)c2ccccc2)c(O)c1
[1]
  Potency: inactive

## CCCN(CCC)C(=O)Cc1c(-c2ccc(Cl)cc2)nc2ccc(Cl)cn12
[6]
  Potency: 12.3 µM (active)

## CCCCCCCN(CC)CCCC(O)c1ccc(NS(C)(=O)=O)cc1 (stereo unspecified)
[1]
  Potency: inactive

## O=c1oc2ccccc2c(O)c1Cc1c(O)c2ccccc2oc1=O
[7]
  outcome: inactive
[1]
  Potency: inactive
[3]
  Potency: inactive

## Cc1c(C(=O)O)c(O)cc2c1C(=O)c1c(O)c([C@@H]3O[C@H](CO)[C@@H](O)[C@H](O)[C@H]3O)c(O)c(O)c1C2=O
[1]
  Potency: inactive
